Measurements taken from ChEMBL document CHEMBL3988442, “University of Dundee, Small-Polar-MMV Screening Library” (2021).
For some assays here: Results with a measured potency or affinity are listed apart.

Assays:
Parameters in all cases: scale not given: direction of the effect not stated beside the values
[1] = target: Protein translocase subunit SecA (Escherichia coli (strain K12)) (UniProt P10408); test: Assay to Identify E. coli SecA ATPase Inhibitors; type: functional; conditions: 30 µM
[2] = target: T1, Ubiquitin-activating enzyme e1, putative (Leishmania donovani (strain BPK282A1)) (UniProt E9BSI1); test: Leishmania donovani Ubiquitin Activating Enzyme (LdE1); type: functional; conditions: 30 µM
T1 sequence (whole entry): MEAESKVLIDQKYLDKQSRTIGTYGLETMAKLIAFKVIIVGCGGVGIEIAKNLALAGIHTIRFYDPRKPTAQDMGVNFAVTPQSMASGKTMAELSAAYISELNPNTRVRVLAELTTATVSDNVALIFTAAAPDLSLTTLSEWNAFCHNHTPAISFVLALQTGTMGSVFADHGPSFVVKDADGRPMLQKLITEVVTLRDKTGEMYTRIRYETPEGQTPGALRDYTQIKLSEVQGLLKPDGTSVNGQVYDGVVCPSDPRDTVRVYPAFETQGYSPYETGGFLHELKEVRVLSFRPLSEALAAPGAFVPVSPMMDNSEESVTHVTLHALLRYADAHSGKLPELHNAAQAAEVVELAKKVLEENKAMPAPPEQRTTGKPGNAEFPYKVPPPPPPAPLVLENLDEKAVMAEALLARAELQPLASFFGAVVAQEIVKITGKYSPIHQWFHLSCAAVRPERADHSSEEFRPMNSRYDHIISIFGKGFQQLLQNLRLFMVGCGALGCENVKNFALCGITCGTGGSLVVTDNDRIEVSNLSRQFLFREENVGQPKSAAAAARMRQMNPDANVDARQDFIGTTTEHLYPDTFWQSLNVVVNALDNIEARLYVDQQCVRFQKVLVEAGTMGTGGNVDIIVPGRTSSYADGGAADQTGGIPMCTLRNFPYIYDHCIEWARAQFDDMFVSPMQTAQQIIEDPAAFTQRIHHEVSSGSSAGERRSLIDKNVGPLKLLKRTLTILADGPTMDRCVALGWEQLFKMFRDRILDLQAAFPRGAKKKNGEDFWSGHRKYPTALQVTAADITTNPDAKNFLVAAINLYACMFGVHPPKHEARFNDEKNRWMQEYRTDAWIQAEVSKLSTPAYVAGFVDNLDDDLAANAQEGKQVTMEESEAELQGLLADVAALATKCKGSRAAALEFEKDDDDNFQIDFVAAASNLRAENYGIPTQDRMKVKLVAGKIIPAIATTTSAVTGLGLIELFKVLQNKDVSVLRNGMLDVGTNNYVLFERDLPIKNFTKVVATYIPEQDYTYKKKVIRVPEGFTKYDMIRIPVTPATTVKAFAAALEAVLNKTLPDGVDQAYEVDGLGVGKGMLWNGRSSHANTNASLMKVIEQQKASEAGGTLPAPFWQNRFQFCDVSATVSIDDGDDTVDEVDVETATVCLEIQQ

[3] = target: AMP-activated protein kinase, AMPK (Homo sapiens) (UniProt P54646+O43741+P54619+Q9UGJ0+Q9Y478+Q13131+Q9UGI9); test: AMP-dependent Kinase enzyme assay. An in vitro enzyme assay that detects ADP turnover that is directly proportional to AMPK activity. This uses naive AMPK that is activated during the assay with MK-8722; type: functional; conditions: 30 µM
[4] = target: Sialic acid-binding Ig-like lectin 9 (Homo sapiens) (UniProt Q9Y336); test: Hs-Siglec9 ALPHAscreen SOP 20170721; conditions: 10 µM
Sequence of Sialic acid-binding Ig-like lectin 9 (Homo sapiens) (Q9Y336 whole entry): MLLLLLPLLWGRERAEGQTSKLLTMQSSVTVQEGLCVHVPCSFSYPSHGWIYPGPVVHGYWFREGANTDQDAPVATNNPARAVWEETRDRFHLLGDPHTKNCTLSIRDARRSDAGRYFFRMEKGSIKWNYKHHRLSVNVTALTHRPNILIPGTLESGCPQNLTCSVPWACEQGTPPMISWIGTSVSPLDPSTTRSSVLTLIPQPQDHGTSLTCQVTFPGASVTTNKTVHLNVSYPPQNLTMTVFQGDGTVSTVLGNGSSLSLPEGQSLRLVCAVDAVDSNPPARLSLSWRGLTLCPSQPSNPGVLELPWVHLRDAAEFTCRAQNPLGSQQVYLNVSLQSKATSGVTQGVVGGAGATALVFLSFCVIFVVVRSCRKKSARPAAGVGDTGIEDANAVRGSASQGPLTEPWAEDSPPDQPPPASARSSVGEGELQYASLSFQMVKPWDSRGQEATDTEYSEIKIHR

Trypanosoma cruzi = test: Trypanosoma cruzi phosphomannomutase and mannose-1-phosphate guanylyltransferase assay; type: functional; conditions: 10 µM
[5] = target: T2, Arginase-2, mitochondrial (Homo sapiens) (UniProt P78540); test: in vitro enzyme assay to detect the production of urea directly proportional to the activity of Arginase II; type: functional; conditions: 33.3 µM; note: in the data most compounds retested in dose-response had high values
T2 sequence (whole entry): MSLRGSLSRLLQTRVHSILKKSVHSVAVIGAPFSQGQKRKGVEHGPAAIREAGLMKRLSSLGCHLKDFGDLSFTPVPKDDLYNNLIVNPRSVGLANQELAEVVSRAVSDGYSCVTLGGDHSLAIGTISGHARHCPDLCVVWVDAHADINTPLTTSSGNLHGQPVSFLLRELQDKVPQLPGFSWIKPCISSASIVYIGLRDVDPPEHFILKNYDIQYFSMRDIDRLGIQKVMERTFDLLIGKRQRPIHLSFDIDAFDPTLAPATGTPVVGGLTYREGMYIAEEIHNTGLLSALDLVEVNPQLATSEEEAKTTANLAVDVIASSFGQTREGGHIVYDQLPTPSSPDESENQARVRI

[6] = target: T3, Proteasome subunit beta (Trypanosoma cruzi) (UniProt O96673); test: Trypanosoma cruzi proteasome chymotrypsin-like activity (TcProtChymo) assay.; note: in the data most compounds retested in dose-response had high values; type: functional; conditions: 9.37 µM
T3 sequence (whole entry): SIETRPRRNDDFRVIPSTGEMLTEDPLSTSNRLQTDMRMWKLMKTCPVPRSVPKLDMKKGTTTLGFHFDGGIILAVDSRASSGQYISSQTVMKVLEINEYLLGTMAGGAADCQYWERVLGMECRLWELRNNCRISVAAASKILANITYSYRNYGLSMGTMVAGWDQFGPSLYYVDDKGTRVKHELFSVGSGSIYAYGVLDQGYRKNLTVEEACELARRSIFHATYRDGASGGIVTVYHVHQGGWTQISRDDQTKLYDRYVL

Homo sapiens = species on record: Homo sapiens; test: To identify inhibition of the IFN signalling (Jak-Stat) pathway via expression of an eGFP reporter gene under the control of an IFN-stimulated response element (ISRE) containing MxA promoter.; type: functional; conditions: 30 µM
[7] = target: T4, Tyrosyl-tRNA synthetase, putative (Trypanosoma cruzi (strain CL Brener)) (UniProt Q4DSP6); test: Trypanosoma cruzi tyrosyl tRNA synthetase (TcYRS) _High Tyrosine SOP; type: functional; conditions: 30 µM; note: in the data most compounds retested in dose-response had high values
T4 sequence (whole entry): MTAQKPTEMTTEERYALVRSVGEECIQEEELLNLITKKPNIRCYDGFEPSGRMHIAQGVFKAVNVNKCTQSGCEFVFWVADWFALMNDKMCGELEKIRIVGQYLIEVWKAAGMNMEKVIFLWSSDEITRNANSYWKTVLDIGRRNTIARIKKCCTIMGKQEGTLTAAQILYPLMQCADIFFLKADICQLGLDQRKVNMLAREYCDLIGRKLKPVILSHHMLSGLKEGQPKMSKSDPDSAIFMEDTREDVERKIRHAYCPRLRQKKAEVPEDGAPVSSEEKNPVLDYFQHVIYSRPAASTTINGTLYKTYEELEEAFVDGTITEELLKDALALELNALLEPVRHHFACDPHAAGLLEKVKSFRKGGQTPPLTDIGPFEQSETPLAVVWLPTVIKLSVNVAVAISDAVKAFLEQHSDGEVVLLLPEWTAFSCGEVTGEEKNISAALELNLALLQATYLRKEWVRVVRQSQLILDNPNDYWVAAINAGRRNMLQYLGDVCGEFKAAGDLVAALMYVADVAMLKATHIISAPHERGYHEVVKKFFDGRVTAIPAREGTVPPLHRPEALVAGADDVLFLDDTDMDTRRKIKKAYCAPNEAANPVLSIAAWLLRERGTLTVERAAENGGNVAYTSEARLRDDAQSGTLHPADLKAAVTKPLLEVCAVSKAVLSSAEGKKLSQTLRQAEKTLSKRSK

[8] = target: T4, Tyrosyl-tRNA synthetase, putative (Trypanosoma cruzi (strain CL Brener)); test: Trypanosoma cruzi tyrosyl tRNA synthetase (TcYRS) SOP; type: functional; conditions: 30 µM
[9] = target: Chromo domain-containing protein 1 (Saccharomyces cerevisiae (strain ATCC 204508 / S288c) (Baker's yeast)) (UniProt P32657); test: ScCHD-1 Enzyme Inhibition Assay; type: functional; conditions: 30 µM; note: in the data most compounds retested in dose-response had high values
Sequence of Chromo domain-containing protein 1 (Saccharomyces cerevisiae (strain ATCC 204508 / S288c) (Baker's yeast)) (P32657 whole entry, the tested form may be a part): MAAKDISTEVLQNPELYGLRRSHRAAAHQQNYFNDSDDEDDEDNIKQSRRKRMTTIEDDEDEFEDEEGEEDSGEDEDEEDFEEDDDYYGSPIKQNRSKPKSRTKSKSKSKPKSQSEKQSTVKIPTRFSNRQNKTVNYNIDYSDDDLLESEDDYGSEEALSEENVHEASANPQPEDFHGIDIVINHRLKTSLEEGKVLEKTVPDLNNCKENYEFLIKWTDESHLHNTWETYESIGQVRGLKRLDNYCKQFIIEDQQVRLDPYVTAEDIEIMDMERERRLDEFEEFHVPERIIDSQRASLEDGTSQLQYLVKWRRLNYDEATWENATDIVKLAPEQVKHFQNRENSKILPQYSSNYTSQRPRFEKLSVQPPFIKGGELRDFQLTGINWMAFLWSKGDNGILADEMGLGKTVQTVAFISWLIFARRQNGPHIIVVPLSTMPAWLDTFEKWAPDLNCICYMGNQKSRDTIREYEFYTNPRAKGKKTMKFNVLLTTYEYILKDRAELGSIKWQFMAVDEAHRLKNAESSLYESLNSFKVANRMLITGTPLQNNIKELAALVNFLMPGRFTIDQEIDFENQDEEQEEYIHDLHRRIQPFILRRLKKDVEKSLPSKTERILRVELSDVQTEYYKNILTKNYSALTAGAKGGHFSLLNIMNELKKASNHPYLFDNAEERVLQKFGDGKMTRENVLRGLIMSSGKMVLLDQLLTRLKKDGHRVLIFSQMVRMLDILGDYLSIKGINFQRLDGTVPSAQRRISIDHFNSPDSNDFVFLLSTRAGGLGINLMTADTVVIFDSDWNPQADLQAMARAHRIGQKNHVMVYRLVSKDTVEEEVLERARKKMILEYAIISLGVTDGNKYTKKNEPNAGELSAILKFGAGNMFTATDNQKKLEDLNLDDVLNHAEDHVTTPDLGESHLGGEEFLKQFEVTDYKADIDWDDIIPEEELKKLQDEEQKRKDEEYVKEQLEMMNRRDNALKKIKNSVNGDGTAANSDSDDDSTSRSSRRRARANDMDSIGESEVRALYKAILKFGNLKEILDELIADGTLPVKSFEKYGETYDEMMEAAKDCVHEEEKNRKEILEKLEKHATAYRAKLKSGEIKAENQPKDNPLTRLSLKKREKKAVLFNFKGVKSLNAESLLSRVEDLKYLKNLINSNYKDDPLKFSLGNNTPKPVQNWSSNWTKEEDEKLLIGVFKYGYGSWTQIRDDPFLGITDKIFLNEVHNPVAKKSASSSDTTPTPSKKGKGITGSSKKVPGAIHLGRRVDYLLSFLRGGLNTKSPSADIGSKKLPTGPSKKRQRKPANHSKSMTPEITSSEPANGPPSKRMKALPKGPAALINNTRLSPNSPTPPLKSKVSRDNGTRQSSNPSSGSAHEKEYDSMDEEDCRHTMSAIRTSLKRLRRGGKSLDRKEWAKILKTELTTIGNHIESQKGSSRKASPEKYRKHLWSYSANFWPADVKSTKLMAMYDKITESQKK

Sequence of Protein translocase subunit SecA (Escherichia coli (strain K12)) (P10408 whole entry): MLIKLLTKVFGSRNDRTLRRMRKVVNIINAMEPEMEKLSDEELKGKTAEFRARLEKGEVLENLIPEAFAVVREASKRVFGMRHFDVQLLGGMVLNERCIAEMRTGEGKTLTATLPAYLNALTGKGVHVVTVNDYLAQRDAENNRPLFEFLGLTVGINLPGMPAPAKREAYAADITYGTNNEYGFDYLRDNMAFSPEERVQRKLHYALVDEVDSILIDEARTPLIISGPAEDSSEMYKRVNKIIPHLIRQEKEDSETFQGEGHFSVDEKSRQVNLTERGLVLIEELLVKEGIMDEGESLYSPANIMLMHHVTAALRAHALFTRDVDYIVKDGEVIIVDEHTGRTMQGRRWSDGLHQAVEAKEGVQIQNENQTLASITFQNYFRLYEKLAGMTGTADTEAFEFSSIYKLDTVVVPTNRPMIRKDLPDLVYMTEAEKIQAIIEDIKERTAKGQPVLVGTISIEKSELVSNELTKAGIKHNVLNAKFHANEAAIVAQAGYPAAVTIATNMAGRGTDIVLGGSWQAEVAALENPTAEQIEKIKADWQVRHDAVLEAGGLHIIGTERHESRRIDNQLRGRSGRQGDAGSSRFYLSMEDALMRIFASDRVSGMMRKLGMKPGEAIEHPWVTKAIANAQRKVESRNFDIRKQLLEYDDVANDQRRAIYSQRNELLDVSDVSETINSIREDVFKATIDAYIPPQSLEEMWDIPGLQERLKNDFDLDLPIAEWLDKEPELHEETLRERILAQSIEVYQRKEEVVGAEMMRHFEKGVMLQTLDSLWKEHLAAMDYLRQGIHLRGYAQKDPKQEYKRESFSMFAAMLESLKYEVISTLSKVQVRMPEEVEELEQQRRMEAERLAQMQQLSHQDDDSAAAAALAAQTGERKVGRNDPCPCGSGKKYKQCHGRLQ

| Compound | Percent Effect [1] [%] | Percent Effect [2] [%] | Percent Effect [3] [%] | Percent Effect [4] [%] | Percent Effect (Trypanosoma cruzi) [%] | Percent Effect [5] [%] | Percent Effect [6] [%] | Percent Effect (Homo sapiens) [%] | Percent Effect [7] [%] | Percent Effect [8] [%] | Percent Effect [9] [%] |
| --- | --- | --- | --- | --- | --- | --- | --- | --- | --- | --- | --- |
| CCn1nc(CC(C)C)cc1C(=O)N1CC[C@@H](O)C1 | -4.98 | 18.7 | -5.58 | 22.7 | 2.82 | 9.38 | 12.7 | -2.86 | 3.83 | 13.6 | 92.8 |
| CCc1ccc(CNC(=O)N2CCN(Cc3cc(C)no3)CC2)s1 | -3.56 | 15.8 | 7.06 | -6.42 | -9.24 | -1.08 | 17.2 | 13.6 | 2.46 | 6.17 | -7.04 |
| CN(Cc1ccc(N2CCCCC2)cc1)Cc1noc(C(C)(C)C)n1 | -2.34 | -13 | -0.29 | 2.11 | 0.492 | 0 | 13.8 | 9.08 | -2.15 | -6.17 | -1.32 |
| N#Cc1ncn(CC(=O)Nc2cc(Cl)ccc2F)n1 | -7.02 | 13.7 | 6.62 | 0.779 | 1.59 | -4.79 | 1.8 | -12.8 | 3.12 | 6.17 | 1.6 |
| c1coc(-c2nnc(CN3CCOC(Cn4cccn4)C3)o2)c1 (stereo unspecified) | -5.27 | 7.59 | -2.15 | 1.36 | 6.89 | 0.76 | 11.6 | 8.37 | 5.42 | 13.9 | -6.49 |
| CN(Cc1ccc(F)cc1)C(=O)NCc1nnc2n1CCCCC2 | -8.45 | 12.7 | -3.69 | 5.52 | 10.5 | -6.08 | 7.62 | 15.3 | 6.4 | 13.9 | -15 |
| Cc1cccc(-c2nc(CN3CCCCC3Cn3cncn3)no2)c1 (stereo unspecified) | -1.65 | -5.26 | 5.98 | 4.13 | 3.19 | 3.45 | 2.34 | -0.995 | 7.35 | 0 | 6.07 |
| Cc1cnn(CC2CN(CC(=O)Nc3sccc3C#N)CCO2)c1 (stereo unspecified) | -4.12 | 7.89 | 0.0642 | 13 | 0.564 | 5.75 | 3.17 | 18.2 | 4.41 | 7.32 | -1.67 |
| COCCc1noc(CNC2CCc3nc(C(C)C)nn3C2)n1 (stereo unspecified) | -1.47 | 2.6 | 8.06 | -4.34 | -1.27 | -2.74 | 6.39 | 17.2 | 0.952 | 0 | -13.7 |
| O=C(Cc1ccc2c(c1)CCC2)NCCNc1ncccn1 | -2.76 | 21.1 | 0.848 | 1.21 | 2.89 | 3.96 | 18.4 | -17.3 | 6.4 | 30.9 | -10.6 |
| CN(c1ccc(F)c(F)c1)S(=O)(=O)c1cc(C(=O)O)cs1 | -0.362 | -5.41 | -0.676 | 1.81 | -6.32 | -1.6 | -5.95 | 10.4 | -0.493 | -1.24 | -2.7 |
| Cc1ccccc1C(=O)Nc1cnn(CC(=O)NC2CCCC2)c1 | -4.39 | 0 | -22.8 | 4.85 | 1.98 | 1.6 | 20.5 | 6.03 | 7.29 | 11.1 | -0.609 |
| CC(C)c1noc(C(C)N2CCN(Cc3ccccc3C#N)CC2)n1 (stereo unspecified) | -0.614 | -2.63 | -8.38 | 2.79 | 4.58 | -2.52 | 3.81 | 10.1 | -3.45 | 3.7 | 2.36 |
| O=c1n(CCSCc2ccccc2F)nc2ccccn12 | -4.09 | 7.79 | 0.704 | -1.41 | 7.15 | 4 | 1.7 | 16.8 | 0.952 | 11.8 | -29.5 |
| CNc1cc(C)nc(C2CN(Cc3cc[nH]n3)CCO2)c1 (stereo unspecified) | -2.72 | 1.35 | 11.4 | -2.27 | -7.51 | -6.26 | -0.156 | -17.5 | 0 | 3.9 | -10.1 |
| COc1cccc(CC(=O)N2CCc3ncnc(NC(C)C)c3CC2)c1 | -5.16 | -18.9 | 0.899 | -4.76 | -3.42 | -0.319 | 7.38 | 12.2 | 3.24 | 7.69 | 0.23 |
